Compound activity (PubChem BioAssay)
Tb PYK inh – blocks Trypanosoma brucei pyruvate kinase | Potency, µM (doses to about 76.8 µM), for the others: at the highest dose activity, negative = inhibition, actives largely listed as inhibitors | TbPYK enzyme, Kinase-Glo Plus ATP luminescence, 45 min | Q57TT1 | 0.12% of 410,000 active | AID 624173; further: potency means the concentration at half of the fitted maximal effect; nearly all actives have a fitted effect of over 50% in size
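Activity of T. brucei pyruvate kinase was followed by Kinase-Glo Plus luminescence after the enzyme reacted 45 min at room temperature with 130 uM ADP (final) and substrate. Test compounds were added before ADP at multiple concentrations.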
RE007 growth inh – less growth of the S. pombe RE007 Vpr strain. S. pombe RE007 Vpr strain, BacTiter-Glo ATP luminescence, 24 h. Potency, µM (highest dose often 92.2 µM), without a hit: at the highest dose activity change, negative = less growth, usual class: inhibitors. 0.21% of 360,000 active; active means well fitted falling curve with a large enough effect; inconclusive means small, poorly fitted or top-dose-only effect; inactive means no such curve, though single readings can be large or run the other way; further: potency means the concentration at half of the fitted maximal effect; nearly all actives have a fitted effect of over 50% in size
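Fission yeast strain RE007, carrying one chromosomally integrated HIV-1 vpr copy, was seeded at OD 0.01 in PMG+AL medium with 23 nL pinned compound. After 24 h at 30 °C and 99% humidity, viability was read by BacTiter-Glo luminescence.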
HCMV antiviral – human cytomegalovirus inhibition; AID 1259415; HFF cells, HCMV-luciferase reporter, 72 h; active compounds read low; activity change, negative = inhibition, % at 57.5 µM; 4.5% of 410,000 active; in the data active means activity change below about -60%; inconclusive means no clear call, values can overlap the other calls; inactive means above about -39%
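Two compound doses tested in HFFs infected with HCMV-luciferase, MOI 1 PFU/cell, 72 h at 37C. Lysate luminescence read with OneGlo; data normalized against buffer-only and 10uM Salinomycin inhibitor controls.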
Sm TGR block – S. mansoni TGR enzyme inhibition. Q962Y6. purified TGR, DTNB reduction, TNB absorbance 405 nm. Potency, µM (titrated, usually from 114 µM), inactives show at the highest dose activity change, negative = inhibition, actives largely listed as inhibitors. 3% of 360,000 active. AID 485364; further: potency means the concentration at half of the fitted maximal effect; nearly all actives have a fitted effect of over 60% in size
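Kinetic colorimetric format: TGR-catalysed, NADPH-driven DTNB reduction monitored via TNB absorbance. Enzyme dispensed at 20 nM; compound exposure 15 min at room temperature before reaction start.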
FMDV inh – blocks foot and mouth disease virus | 1.2% of 410,000 active | Potency, µM (series often up to 57.9 µM), inactives show at the highest dose activity change, negative = inhibition, actives largely listed as inhibitors | AID 1159524 | FMDV antiviral cell-based qHTS; calls by dose curve; tested in HEK293T cells; further: read-out not given here; potency means the concentration at half of the fitted maximal effect; nearly all actives have a fitted effect of over 45% in size
FBPA Giardia inh – Giardia lamblia aldolase inhibition. purified Giardia FBPA. Potency, µM (series often up to 59.6 µM), without a hit: top-dose activity, negative = inhibition, usual class: inhibitors. A8B2U2. 0.71% of 290,000 active; further: potency means the concentration at half of the fitted maximal effect; nearly all actives have a fitted effect of over 55% in size
Target sequence (A8B2U2 whole entry, looked up): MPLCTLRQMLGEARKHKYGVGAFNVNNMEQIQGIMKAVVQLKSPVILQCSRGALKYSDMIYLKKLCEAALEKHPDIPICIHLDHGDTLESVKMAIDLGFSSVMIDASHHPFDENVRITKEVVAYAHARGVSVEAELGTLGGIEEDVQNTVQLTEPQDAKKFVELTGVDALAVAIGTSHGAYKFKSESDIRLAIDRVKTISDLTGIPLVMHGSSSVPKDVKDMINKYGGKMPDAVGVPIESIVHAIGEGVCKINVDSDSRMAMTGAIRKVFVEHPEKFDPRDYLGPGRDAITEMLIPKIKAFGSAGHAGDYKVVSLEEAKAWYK
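Giardia FBPA (40 nM reagent) was preincubated 10 min at RT with compound (up to 57.5 uM final), then substrate plus GAPDH/TPI/NAD/arsenate coupling system with diaphorase/resazurin was added; resorufin fluorescence (525/598 nm) was read after 20 min.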
The depositor's hits bear a star; ? = inconclusive; . = not tested or not shown; + = active, no number; [ ] = dose if it differs, or a comment. The list is not random: actives were taken first. Their share in the collection is about 7.7%. Unless noted, the call rests on the fitted dose curve; in most records, active means well fitted curve in the direction sought with a large enough effect; inconclusive means small, poorly fitted or top-dose-only effect, or another doubt; inactive means no such curve, though single readings can be large; an effect the other way counts as inactive or inconclusive. On the % scale 0 is the no-effect control and ±100 the full control effect.

SMILES	Tb PYK inh	RE007 growth inh	HCMV antiviral	Sm TGR block	FMDV inh	FBPA Giardia inh
Cc1ccc2oc(=O)c(-c3nc(-c4cccs4)no3)cc2c1	-5%	.	-40	6%	35%	.
OC[C@@H](O)[C@@H](O)CCc1ccccc1	.	.	.	.	.	1%
CCOC(=O)Cc1csc(NC(=O)COc2ccc(N(C)S(=O)(=O)c3ccc(C)cc3)cc2)n1	3%	-15%	17	-7%	18µM*	-1%
Cc1ccc(CSC2=Nc3ccccc3C3=NC(CCC(=O)NCc4cccs4)C(=O)N23)cc1 (configuration not stated)	-6%	.	47	0%	36%	.
N#Cc1ccc(NS(=O)(=O)c2ccc(-c3cnc(C4CC4)o3)cc2)cc1	-5%	.	-7	6%	39%	.
Cc1ccccc1-c1nc(-c2ccccn2)no1	?	?	-8	61%	6.3µM*	5%
COc1ccc(N/C=C(\[N+](=O)[O-])S(=O)(=O)c2ccccc2)cc1	5%	-1%	52	?	-13%	-10%
CN(C)NC(=S)NC1CC2CCC1C2 (configuration not stated)	-2%	10%	-61*	7%	3%	-8%
C[C@@H]1Cc2c(O)c(O)cc(O)c2C(=O)O1	0%	14%	.	?	-10%	3%
CC(C)Oc1ccc(CNC(=O)CCn2c(=O)c3cccn3c3ccc(F)cc32)cc1	4%	.	-12	-1%	-11%	.
OCCN1CCN(C(c2ccccc2Cl)c2sc3nc(-c4ccco4)nn3c2O)CC1 (configuration not stated)	-2%	.	14	0%	5%	.
COc1ccc2nc3n(c(=O)c2c1)-c1cc2ccccc2cc1C(=O)NC3Cc1ccc(O)cc1 (configuration not stated)	3%	8%	?	.	?	.
Cc1cccc(N2CCN(C(=O)CCS(=O)(=O)c3ccc4c(c3)CC(=O)N4C)CC2C)c1 (configuration not stated)	5%	.	-8	13µM*	-23%	.
O=C1c2ccccc2/C(=C\c2ccc(Br)nc2)N1c1ccccc1	.	.	12	.	.	.
O=C1OC2(CCCCC2)OC(=O)C1=CNc1ccc2c(c1)OCO2	1%	-10%	-9	-15%	28%	-10%
COc1ccc(NC(=O)c2ccccn2)cc1	-29%	?	.	-26%	11µM*	-4%
COc1ccc(S(=O)(=O)Nc2ccc(O)c3ccccc23)cc1	-19%	-23%	-104*	20µM*	-17%	8%
Cn1c(=O)c2[nH]c(CCCCc3nc4ccccc4[nH]3)nc2n(C)c1=O	0%	-4%	-15	.	-8%	.
CCNc1ncc2nc(-c3ccc(OC)cc3)c(=O)n(-c3ccc(OC)cc3)c2n1	0%	.	.	.	-12%	-11%
CS(=O)(=O)Nc1cccc2cccnc12	-17%	-4%	29	-1%	-1%	1%
CN1CCc2c(sc3c2C(=O)NC(c2ccco2)N3)C1 (configuration not stated)	-8%	-11%	30	-12%	23%	?
O=C(O)c1cc(N/N=C/c2ccc(N3CCOCC3)cc2)ccc1Cl	-5%	-8%	113	?	14µM*	1%
COc1ccc(C(C)=O)cc1CC(=O)NC1CCCCCC1	-5%	-15%	-15	-1%	-4%	1%
COc1ccc(N(CC(=O)NCc2ccco2)S(C)(=O)=O)c(OC)c1	-18%	2%	22	-18%	-6%	-2%
CC1CCc2c(nc3nc[nH]n3c2=O)C1 (configuration not stated)	0%	7%	6	3%	-25%	-17%
SMILES	Tb PYK inh	RE007 growth inh	HCMV antiviral	Sm TGR block	FMDV inh	FBPA Giardia inh
Cc1ccc(N(CC(=O)NC2CCCCC2)C(=O)c2ccc(C)s2)cc1	0%	7%	-63*	5%	.	9%
CCc1ccc(S(=O)(=O)NCCc2csc3nc(-c4ccccc4)nn23)s1	1%	.	-79*	5%	18%	.
Cc1c(NC2(C#N)CCCC2)c(=O)n(-c2ccccc2)n1C	5%	-4%	.	40µM*	-2%	-11%
CC(C)Cn1c(SCC(=O)N2CCN(S(=O)(=O)c3ccccc3)CC2)nc2ccccc21	-3%	-8%	-68*	-8%	.	-1%
CCOc1ccccc1C(=O)Nc1nc2c(s1)CC(C)CC2 (configuration not stated)	-13%	.	79	0%	31%	.
COc1ccc2nc(-c3ccco3)c(-c3ccco3)nc2c1	?	?	30	3.5µM*	-18%	?
Nc1c(-c2nc(-c3cccs3)no2)nnn1-c1ccccc1Cl	-10%	.	23	2%	20%	.
CCOc1ccc(N2C(=O)C3C(c4ccccc4F)NN(C(=O)c4ccc(C)cc4)C3C2=O)cc1 (configuration not stated)	3%	5%	10	50µM*	0%	-4%
O=C(NC1CC1)c1cc(-c2ccco2)nc2ccccc12	-17%	10%	.	10µM*	-4%	?
Cc1cccc(C(=O)NCC(c2ccc3c(c2)OCO3)N2CCOCC2)c1 (configuration not stated)	0%	.	0	25µM*	-11%	.
Cc1cc(NC(=O)CCC(=O)N(Cc2ccco2)C(C(=O)NC2CCCC2)c2ccccc2)no1 (configuration not stated)	3%	-4%	-27	-1%	4%	-8%
COc1cccc2cc(C(=O)N3CC(C)OC(C)C3)c(=O)oc12 (configuration not stated)	-1%	3%	21	-12%	-20%	20%
COc1ccc(-c2cn3nc(N4CCC(C(=O)NCc5ccccc5F)CC4)sc3n2)cc1	-11%[15.4 µM]	.	?	1%	20%	.
COCc1c(C(=O)OCC(=O)N2c3ccccc3NC(=O)C2(C)C)oc2ccccc12	0%	10%	7	-4%	25µM*	-4%
CCc1nnc(NS(=O)(=O)c2ccc(NC(=S)NC(=O)c3ccc(Br)cc3)cc2)s1	-1%	-17%	21	?	-10%	0%
CCCCCCCCCCCCCCCCn1cc[n+](C)c1	-2%	14µM*	-96*	13%	32µM*	2%
CC(C)=CCN1CCN(CCC2=C(C)CCCC2(C)C)CC1CCO (configuration not stated)	3%	3%	-66*	-21%	-14%	2%
COc1ccc(N2CCN(S(=O)(=O)CCNC(=O)Cc3ccc(OC)c(OC)c3)CC2)cc1	1%	.	2	-16%	-12%	.
